Our source for the composite z-score and z-score values is PubChem BioAssay.

Activity calls are given as the source filed them.

In assay [1] the test system is Plasmodium falciparum Sir2 (PF13_0152, Sir2A). Put plainly: Plasmodium falciparum Sir2A binding compounds – biochemical, small-molecule microarray, 635 nm fluorescence, primary screen (AID 1098).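 Also: score merges spot fluorescence intensity with its signal-to-noise ratio.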 The following applies: fluorescence 635 nm, higher = more signal.
Assay [2] can be described thus: probe aDKK1 binding to arrayed compounds – biochemical, biotinylated probe, 635/667 nm fluorescence, primary screen (AID 1099).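 Also: score merges 667nm spot fluorescence with signal to noise across triplicate slides.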 The conditions noted are these: small-molecule microarray, higher = more signal.
Assay [3] is described as follows: probe aCHRDL2 binding to arrayed compounds – biochemical, biotinylated probe, 635/667 nm fluorescence, primary screen (AID 1100). The following applies: small-molecule microarray, higher = more signal.
Assay [4] is described as follows: change in splice reporter luminescence, either direction, cell-based, HEK293, spliceosome inhibition project, primary screen (AID 1101).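 Also: HEK293 cells carrying a splicing-competent luciferase reporter gene; test concentration not given here.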 The conditions noted are these: HEK293 splicing luciferase reporter, 24 h, higher = more signal, called active from +8 up or from −8 down. For orientation: In a reporter assay the amount or activity of a reporter protein is the signal.

Assay [5] deals with Fibroblast growth factor 10 (Homo sapiens) (UniProt O15520). Description: compounds binding fibroblast growth factor 10 – biochemical, small-molecule microarray, 635 nm fluorescence, primary screen (AID 1102). The conditions noted are these: FGF10 binding, fluorescence 635 nm, higher = more signal.
Sequence of Fibroblast growth factor 10 (Homo sapiens) (O15520 whole entry, looked up): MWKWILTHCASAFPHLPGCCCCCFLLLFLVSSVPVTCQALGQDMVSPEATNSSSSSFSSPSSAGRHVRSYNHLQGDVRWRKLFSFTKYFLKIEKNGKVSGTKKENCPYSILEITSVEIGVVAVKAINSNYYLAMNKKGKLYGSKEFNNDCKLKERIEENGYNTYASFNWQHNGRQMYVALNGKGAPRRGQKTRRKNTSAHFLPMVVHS
The test system of assay [6] is glycogen synthase kinase-3 (GSK3A per assay name; protocol says GSK3B). Description: compounds binding glycogen synthase kinase-3 – biochemical, small-molecule microarray, 635 nm fluorescence, GSK3A, primary screen (AID 1103). Also: the record names both GSK3A and GSK3B. The following applies: fluorescence 635 nm, higher = more signal.
The target of assay [7] is Epidermal growth factor receptor (Homo sapiens) (UniProt P00533). Description: compounds binding epidermal growth factor receptor – biochemical, small-molecule microarray, 635 nm fluorescence, primary screen (AID 1104).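 Also: score merges 667 nm emission intensity with spot signal to noise over triplicate slides.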 The conditions noted are these: EGFR binding, higher = more signal.
Sequence of Epidermal growth factor receptor (Homo sapiens) (P00533 whole entry, looked up): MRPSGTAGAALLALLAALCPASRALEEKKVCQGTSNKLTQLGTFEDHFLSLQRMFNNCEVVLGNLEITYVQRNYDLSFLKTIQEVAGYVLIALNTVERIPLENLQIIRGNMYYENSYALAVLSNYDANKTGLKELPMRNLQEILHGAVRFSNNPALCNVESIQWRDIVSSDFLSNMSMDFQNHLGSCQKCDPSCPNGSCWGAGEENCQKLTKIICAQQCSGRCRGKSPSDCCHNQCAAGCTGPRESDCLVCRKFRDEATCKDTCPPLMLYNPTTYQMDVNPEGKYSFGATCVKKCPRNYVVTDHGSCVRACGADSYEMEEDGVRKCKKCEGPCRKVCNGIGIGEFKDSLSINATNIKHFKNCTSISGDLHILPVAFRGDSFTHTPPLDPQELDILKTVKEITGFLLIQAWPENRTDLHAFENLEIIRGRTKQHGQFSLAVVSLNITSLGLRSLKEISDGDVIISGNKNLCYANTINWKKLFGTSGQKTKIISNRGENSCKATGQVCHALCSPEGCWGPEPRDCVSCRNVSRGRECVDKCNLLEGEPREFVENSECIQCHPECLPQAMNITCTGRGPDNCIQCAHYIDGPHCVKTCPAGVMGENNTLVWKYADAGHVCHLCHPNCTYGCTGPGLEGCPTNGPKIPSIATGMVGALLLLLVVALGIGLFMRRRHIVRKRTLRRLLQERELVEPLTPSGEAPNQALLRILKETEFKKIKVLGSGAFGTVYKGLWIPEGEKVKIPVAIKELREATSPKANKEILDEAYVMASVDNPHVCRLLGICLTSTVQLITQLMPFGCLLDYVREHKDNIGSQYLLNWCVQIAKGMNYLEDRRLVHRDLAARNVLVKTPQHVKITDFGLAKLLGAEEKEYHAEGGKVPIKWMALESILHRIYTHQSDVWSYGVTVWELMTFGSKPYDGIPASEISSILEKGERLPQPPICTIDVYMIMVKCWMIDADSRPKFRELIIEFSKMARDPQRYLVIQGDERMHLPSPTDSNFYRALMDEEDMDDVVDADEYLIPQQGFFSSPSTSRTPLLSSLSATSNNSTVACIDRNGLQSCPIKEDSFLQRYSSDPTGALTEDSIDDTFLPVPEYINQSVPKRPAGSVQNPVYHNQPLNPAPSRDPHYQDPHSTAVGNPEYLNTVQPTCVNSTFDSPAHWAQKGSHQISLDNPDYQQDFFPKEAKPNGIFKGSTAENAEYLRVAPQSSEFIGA
Assay [8] has as its target Follistatin-related protein 3 (Homo sapiens) (UniProt O95633). Description: compounds binding follistatin-related protein 3 – biochemical, small-molecule microarray, 635 nm fluorescence, primary screen (AID 1105).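 Also: score merges emission near 667 nm and signal to noise per printed spot across three slides.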 The conditions noted are these: FSTL3 binding, higher = more signal.
Assay [9] concerns the target Dickkopf-related protein 1 (Homo sapiens) (UniProt O94907). Put plainly: small molecules binding DKK1 protein – biochemical, small-molecule microarray, 635 nm fluorescence scan, primary screen (AID 1106).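 Also: score merges emission near 667 nm with signal to noise over three replicate slides.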 The following applies: higher = more signal.
In assay [10] the test system is Inhibin beta A chain (activin A). Put plainly: small molecules binding activin A – biochemical, small-molecule microarray, 635 nm fluorescence scan, primary screen (AID 1107).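 Also: mouse activin A protein probed at 4.33 µg/mL on printed slides; score merges bound-protein fluorescence near 667 nm with spot signal-to-noise.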 The conditions noted are these: INHBA, higher = more signal.
In assay [11] the test system is Human papillomavirus type 1a protein E7 (residues 44-93). Put plainly: small molecules binding HPV E7 44-93 – biochemical, small-molecule microarray, residues 44-93, 635 nm fluorescence, primary screen (AID 1108).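 Also: E7 fragment applied at 1 µg/mL in TBST for 1 h at 4 C; score combines spot fluorescence with its signal to noise ratio.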 The conditions noted are these: fluorescence 635 nm, higher = more signal.
Assay [12] is described as follows: hepatitis C replication reporter changes, two-sided – Huh7 cells, luciferase reporter, HCV replication inhibitor project, primary screen (AID 1109).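 Also: huh7 hepatoma cells harbouring a luciferase neomycin HCV replicon reporter; luciferase luminescence as measure of HCV replicon replication; test concentration not given here.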 The conditions noted are these: Huh7 HCV replicon luciferase reporter, 48 h; higher = more signal.
The target in assay [13] is Left-right determination factor 2 (Homo sapiens) (UniProt O00292). Description: small molecules binding LEFTY2 protein – biochemical, small-molecule microarray, 635 nm fluorescence scan, primary screen (AID 1110). The conditions noted are these: higher = more signal.
Sequence of Left-right determination factor 2 (Homo sapiens) (O00292 whole entry, looked up): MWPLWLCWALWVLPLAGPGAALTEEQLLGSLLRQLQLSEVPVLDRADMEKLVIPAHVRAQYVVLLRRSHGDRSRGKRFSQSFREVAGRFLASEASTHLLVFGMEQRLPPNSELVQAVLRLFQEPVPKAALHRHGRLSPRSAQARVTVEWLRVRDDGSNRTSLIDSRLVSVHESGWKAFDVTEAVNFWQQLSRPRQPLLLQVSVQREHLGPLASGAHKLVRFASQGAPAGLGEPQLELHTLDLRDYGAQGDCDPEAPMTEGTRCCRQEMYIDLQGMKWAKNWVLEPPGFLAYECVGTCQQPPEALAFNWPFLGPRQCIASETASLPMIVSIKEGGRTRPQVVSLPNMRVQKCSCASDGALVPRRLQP
Assay [14] has as its target Calmodulin-1 (Homo sapiens) (UniProt P0DP23). Put plainly: small molecules binding calmodulin-1 with EGTA – biochemical, small-molecule microarray, Cy5-labelled CALM1, profiling panel (AID 1111).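 Also: labelled calmodulin applied in Tris saline Tween buffer holding calcium plus EGTA and DTT.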 The following applies: Cy5-CALM1 binding fluorescence, higher = more signal.
For assay [15] the target is unchanged. Put plainly: small molecules binding Ca-loaded calmodulin-1 – biochemical, small-molecule microarray, Cy5-labelled CALM1, plus calcium, artefact control for SMM control-protein annotation, profiling panel (AID 1112).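 Also: score merges spot fluorescence with signal to noise from triplicate slides.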 The conditions noted are these: Cy5-CALM1 binding fluorescence, higher = more signal.
Assay [16] can be described thus: probe aWnt5a binding to arrayed compounds – biochemical, biotinylated probe, 635/667 nm fluorescence, primary screen (AID 1113).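 Also: score merges 667 nm fluorescence intensity with signal-to-noise per printed feature.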 The conditions noted are these: small-molecule microarray, higher = more signal.
The nature of assay [17]: probe aShh binding to arrayed compounds – biochemical, biotinylated probe, 635/667 nm fluorescence, primary screen (AID 1114).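 Also: probe is biotin-labelled aShh protein from a stem cell growth factor screen; measures binding of labelled protein to compounds printed on the slide; score merges feature fluorescence at 667 nm with signal-to-noise.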 The conditions noted are these: small-molecule microarray, higher = more signal.
Assay [18] can be described thus: probe aNog binding to arrayed compounds – biochemical, biotinylated probe, 635/667 nm fluorescence, primary screen (AID 1115).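 Also: probe is biotinylated aNog protein used at 0.15 µg/mL for 1 h at 4 C; z-score combines 667 nm fluorescence of each spot with its signal to noise.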 The following applies: small-molecule microarray, higher = more signal.
The target in assay [19] is Torsin-1A-interacting protein 1 (Homo sapiens) (UniProt Q5JTV8). Description: compound microarray binding of lysate hLAP1 – cell lysate, small-molecule microarray, COS7 lysate, 635/667 nm fluorescence, primary screen (AID 1116). The following applies: 635 nm fluorescence, higher = more signal.
Sequence of Torsin-1A-interacting protein 1 (Homo sapiens) (Q5JTV8 whole entry, looked up): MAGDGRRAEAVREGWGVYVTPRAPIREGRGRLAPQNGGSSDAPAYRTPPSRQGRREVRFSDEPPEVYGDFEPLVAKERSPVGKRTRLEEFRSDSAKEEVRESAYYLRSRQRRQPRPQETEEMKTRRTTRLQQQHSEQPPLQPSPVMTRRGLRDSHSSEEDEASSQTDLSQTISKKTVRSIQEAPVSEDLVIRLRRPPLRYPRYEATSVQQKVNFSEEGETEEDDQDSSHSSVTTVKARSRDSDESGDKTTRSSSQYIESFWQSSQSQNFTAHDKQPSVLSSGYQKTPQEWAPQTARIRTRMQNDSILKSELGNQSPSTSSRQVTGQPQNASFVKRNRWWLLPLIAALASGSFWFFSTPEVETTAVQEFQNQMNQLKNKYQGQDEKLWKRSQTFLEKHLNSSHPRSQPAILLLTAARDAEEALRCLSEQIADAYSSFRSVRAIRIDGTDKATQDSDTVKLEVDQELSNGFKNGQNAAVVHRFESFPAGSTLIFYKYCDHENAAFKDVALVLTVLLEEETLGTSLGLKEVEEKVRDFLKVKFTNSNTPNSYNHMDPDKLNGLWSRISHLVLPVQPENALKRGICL
For assay [20], the target named is Alpha-bungarotoxin (Bungarus multicinctus) (UniProt P60615). Description: compounds binding labelled alpha-BTX control protein – biochemical, small-molecule microarray, Alexa647 label, 635/667 nm fluorescence, artefact control for SMM control protein annotation, profiling panel (AID 1117). The conditions noted are these: alpha-BTX-A647 binding fluorescence, higher = more signal.
Sequence of Alpha-bungarotoxin (Bungarus multicinctus) (P60615 whole entry, looked up): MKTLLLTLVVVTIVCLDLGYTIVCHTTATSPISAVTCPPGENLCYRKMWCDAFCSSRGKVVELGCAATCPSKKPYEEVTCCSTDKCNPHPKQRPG

Sequence of Follistatin-related protein 3 (Homo sapiens) (O95633 whole entry, looked up): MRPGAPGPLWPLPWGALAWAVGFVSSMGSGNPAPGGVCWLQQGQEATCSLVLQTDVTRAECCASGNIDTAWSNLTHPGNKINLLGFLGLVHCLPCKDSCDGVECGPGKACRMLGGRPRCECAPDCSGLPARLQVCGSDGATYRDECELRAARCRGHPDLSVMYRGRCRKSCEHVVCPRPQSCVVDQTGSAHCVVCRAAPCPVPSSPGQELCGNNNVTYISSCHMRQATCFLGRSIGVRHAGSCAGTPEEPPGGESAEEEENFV
Sequence of Dickkopf-related protein 1 (Homo sapiens) (O94907 whole entry, looked up): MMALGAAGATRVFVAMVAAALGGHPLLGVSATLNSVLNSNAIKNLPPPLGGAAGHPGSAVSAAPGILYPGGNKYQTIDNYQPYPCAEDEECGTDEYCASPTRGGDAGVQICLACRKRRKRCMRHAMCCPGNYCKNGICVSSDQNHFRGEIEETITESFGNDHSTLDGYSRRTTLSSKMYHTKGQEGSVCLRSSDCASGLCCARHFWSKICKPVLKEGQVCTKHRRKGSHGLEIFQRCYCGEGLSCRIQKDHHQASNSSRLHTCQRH

For the compound `COCCOC(=O)N1C(=O)[C@@]2(c3cc(C#Cc4ccc(OC)cc4)ccc31)[C@H](C(=O)Nc1nc3ccccc3s1)[C@H]1C(=O)O[C@H](c3ccccc3)[C@H](c3ccccc3)N1[C@@H]2c1ccc(O)cc1`, the composite z-score in assay [1] was 1.48; in [2] it was 0.166; in assay [3], -0.0767; in assay [5] it was 1.39; in assay [6], 1.29; in [7] it was 0.571. In addition, the composite z-score in assay [8] was determined as 1.24; in assay [9], 0.875; in [10], 0.318; in [11] it was 1.38; in assay [13], 0.631; in assay [14], 0.876. Also, the composite z-score in assay [15] was -0.138; in assay [16], 0.0559; in assay [17] it was 0.314; in [18] it was -0.376; in [19], 0.37; in assay [20] it was 1.34. The figures for the z-score in assay [4] and in [12] were -0.591 (inactive) and -0.841, respectively.

For `C=C(/C(=C/C[C@H](OC(=O)c1ccncc1)c1ccc(CO)o1)c1cc(C(=O)OC)ccc1OC)C(C)C`, the composite z-score is 0.805 in assay [1]; -0.0125 in assay [2]; -0.0735 in [3]; 0.909 in assay [5]; 0.851 in [6]; 0.0286 in assay [7]. Moreover, the composite z-score in [8] is 0.752; in assay [9], 0.667; in assay [10], 1.04; in assay [11], 1.31; in [13] it was 0.34; in [14], -0.0383. Besides, the composite z-score in assay [15] is -0.748; in assay [16], 0.0037; in assay [17] it was 0.235; in [18] it was -0.0247; in assay [19], 0.602; in assay [20], 0.0818. The z-score was 0.174 (inactive) in assay [4] and -0.706 in [12].

For the compound `CC(CO)N1C(=O)[C@@H]2[C@H]3C(=O)OCC=C[C@H]3OC23C=CCN(CCN2CCOCC2)C(=O)[C@@H]13` (stereo not given in full), the composite z-score is 1.12 in [1]; -0.373 in assay [2]; -0.646 in assay [3]; -0.199 in assay [5]; 0.248 in assay [6]; -0.101 in [7]. The composite z-score is 0.152 in assay [8]; 0.439 in assay [9]; 0.777 in assay [10]; -0.186 in assay [11]; -0.396 in assay [13]; -0.998 in assay [14]. Besides, the composite z-score in assay [15] was -1.55; in [16], -0.144; in assay [17], -0.309; in assay [18], -0.5; in [19], -0.469; in assay [20] it was -0.245. Besides, the z-score in assay [4] was 0.497 (inactive); in assay [12], 0.606.

Regarding `CC(C)(C)OC(=O)CC[C@]1(C(=O)NCc2ccccc2)N=C(c2ccc(OCCCO)cc2)O[C@H]1c1ccccc1CN=[N+]=[N-]`, the composite z-score was 1.45 in assay [1]; 0.242 in assay [2]; 0.545 in [3]; 1.22 in assay [5]; 1.36 in assay [6]; 0.227 in [7]. For the same compound, the composite z-score in [8] came out at 1.37; in [9], 0.133; in assay [10], 0.554; in assay [11], 1.41; in assay [13], 0.735; in assay [14], 1.27. In addition, the composite z-score is -0.232 in assay [15]; 0.152 in assay [16]; 0.0483 in assay [17]; -0.0768 in assay [18]; 1.69 in assay [19]; 0.466 in assay [20]. Also, the z-score is 0.22 (inactive) in [4] and -2.11 in assay [12].

On to `O=C1OCC=C[C@H]2OC34C=CCN(c5ccc(Cl)cc5)C(=O)[C@H]3N(CCO)C(=O)[C@@H]4[C@@H]12` (stereo not given in full), for which the composite z-score in [1] is 0.201; in assay [2], -0.521; in [3], 0.777; in assay [5] it was -0.25; in assay [6], -0.747; in assay [7] it was -0.962. Further, the composite z-score is -1.68 in assay [8]; -1.71 in assay [9]; -0.303 in [10]; -0.0723 in assay [11]; -0.884 in assay [13]; -0.577 in assay [14]. For the same compound, the composite z-score was 0.515 in [15]; -0.28 in assay [16]; -0.304 in assay [17]; -0.115 in assay [18]; 0.0143 in [19]; -0.003 in [20]. Further, the figures for the z-score in assay [4] and in assay [12] were 0.169 (inactive) and -0.515, respectively.
